Reference: the supplement of paper PMC10849652
About 8,800 targets were measured; listed, in parts, are those with a hit and a random draw of the rest. About 0.5% of all pairs of compound and target were hits. Values without a mark were called inactive.

Tests used:
Experiment in all cases: log2 fold change, soluble protein after heating vs DMSO (PISA); higher = thermal stabilisation; K562 lysate, 10 uM; active = over 0.2 and 3.5 SD of the protein, either way, in both replicates (recomputed)
[1] = compound: C1=CC=C(C=C1)[C@H](COC2=CC3=C(C=C2)NC(=O)N3)NC(=O)C4=CC=CN(C4=O)CC5=CC(=C(C=C5)F)F
How it was run: (§1)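 Pellets of K562 cells were dounce-homogenised in PBS pH 7.4 with 1 mM MgCl2, and the crude extract was held at 1 mg/mL protein for a 30 min treatment with 10 μM compound. Aliquots were heated for 3 min over 48°C-58°C and pooled before NP-40 was added to 0.5% at 4°C. The supernatant from 21,000xg for 90 min was quantified by TMTpro 16plex LC-MS/MS with channel sums equalised. Values are reported from duplicates as log-two fold change in thermal stability relative to solvent controls.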

[2] = compound: CC1=C(SC2=C1C(=N[C@H](C3=NN=C(N32)C)CC(=O)N)C4=CC=C(C=C4)Cl)C
How it was run: as §1

[3] = compound: CC1=C2C(=CC=C1)N=C(N(C2=O)C3=CC=CC=C3C)CN4C=NC5=C(N=CN=C54)N
How it was run: as §1

[4] = compound: Cc1sc2c(c1C)C(c1ccc(Cl)cc1)=N[C@@H](CC(=O)OC(C)(C)C)c1nnc(C)n1-2
How it was run: as §1

[5] = compound: c1ccc([C@@H]2C[C@H]2NC2CCNCC2)cc1
How it was run: as §1

Chain of UniProt Q96II8 (Q96II8 whole entry, looked up): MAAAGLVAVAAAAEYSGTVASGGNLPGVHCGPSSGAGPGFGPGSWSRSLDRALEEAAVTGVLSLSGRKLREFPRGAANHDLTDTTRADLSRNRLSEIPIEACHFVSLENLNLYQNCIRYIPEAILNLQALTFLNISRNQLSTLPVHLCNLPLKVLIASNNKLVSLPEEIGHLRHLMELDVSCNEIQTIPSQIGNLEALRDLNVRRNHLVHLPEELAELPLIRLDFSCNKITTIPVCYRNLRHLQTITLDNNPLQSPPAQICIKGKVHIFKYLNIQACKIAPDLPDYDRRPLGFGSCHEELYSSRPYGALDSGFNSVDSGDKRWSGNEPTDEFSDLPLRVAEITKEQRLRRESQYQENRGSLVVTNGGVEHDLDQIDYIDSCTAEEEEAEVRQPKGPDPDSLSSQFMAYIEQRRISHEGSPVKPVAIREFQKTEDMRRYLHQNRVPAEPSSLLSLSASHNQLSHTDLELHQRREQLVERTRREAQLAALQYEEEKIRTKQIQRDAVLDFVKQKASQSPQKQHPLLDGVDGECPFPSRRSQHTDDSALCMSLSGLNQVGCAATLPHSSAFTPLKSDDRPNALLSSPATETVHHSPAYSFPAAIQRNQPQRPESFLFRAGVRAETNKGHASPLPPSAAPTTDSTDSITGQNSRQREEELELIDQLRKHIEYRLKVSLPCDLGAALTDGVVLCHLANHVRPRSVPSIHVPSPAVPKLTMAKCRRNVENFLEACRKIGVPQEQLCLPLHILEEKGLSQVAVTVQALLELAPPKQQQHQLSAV
Chain of UniProt Q14807 (Q14807 whole entry, looked up): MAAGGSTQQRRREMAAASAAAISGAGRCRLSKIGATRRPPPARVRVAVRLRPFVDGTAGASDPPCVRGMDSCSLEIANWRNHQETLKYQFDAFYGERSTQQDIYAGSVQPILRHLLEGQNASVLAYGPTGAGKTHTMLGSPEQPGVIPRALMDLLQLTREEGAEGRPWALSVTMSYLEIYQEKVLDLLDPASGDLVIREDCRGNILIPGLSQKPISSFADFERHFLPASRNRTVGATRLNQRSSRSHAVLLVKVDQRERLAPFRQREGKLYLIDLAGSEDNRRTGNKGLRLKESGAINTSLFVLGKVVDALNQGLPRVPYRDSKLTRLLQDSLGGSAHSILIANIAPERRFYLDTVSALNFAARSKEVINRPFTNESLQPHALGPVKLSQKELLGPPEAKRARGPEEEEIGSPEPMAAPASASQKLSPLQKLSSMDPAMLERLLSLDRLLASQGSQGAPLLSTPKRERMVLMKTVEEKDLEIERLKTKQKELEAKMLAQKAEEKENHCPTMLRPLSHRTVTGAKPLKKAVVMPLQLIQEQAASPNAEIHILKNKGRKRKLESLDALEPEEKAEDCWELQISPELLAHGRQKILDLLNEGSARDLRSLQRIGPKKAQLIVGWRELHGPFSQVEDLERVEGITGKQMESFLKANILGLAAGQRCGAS
Chain of UniProt Q9UI95 (Q9UI95 whole entry, looked up): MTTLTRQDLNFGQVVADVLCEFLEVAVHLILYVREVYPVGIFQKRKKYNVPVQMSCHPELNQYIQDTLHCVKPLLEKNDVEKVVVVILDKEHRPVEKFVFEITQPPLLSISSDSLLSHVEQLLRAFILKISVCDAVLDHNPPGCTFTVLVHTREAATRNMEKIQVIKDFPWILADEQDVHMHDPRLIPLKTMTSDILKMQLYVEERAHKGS
Chain of UniProt Q9H089 (Q9H089 whole entry, looked up): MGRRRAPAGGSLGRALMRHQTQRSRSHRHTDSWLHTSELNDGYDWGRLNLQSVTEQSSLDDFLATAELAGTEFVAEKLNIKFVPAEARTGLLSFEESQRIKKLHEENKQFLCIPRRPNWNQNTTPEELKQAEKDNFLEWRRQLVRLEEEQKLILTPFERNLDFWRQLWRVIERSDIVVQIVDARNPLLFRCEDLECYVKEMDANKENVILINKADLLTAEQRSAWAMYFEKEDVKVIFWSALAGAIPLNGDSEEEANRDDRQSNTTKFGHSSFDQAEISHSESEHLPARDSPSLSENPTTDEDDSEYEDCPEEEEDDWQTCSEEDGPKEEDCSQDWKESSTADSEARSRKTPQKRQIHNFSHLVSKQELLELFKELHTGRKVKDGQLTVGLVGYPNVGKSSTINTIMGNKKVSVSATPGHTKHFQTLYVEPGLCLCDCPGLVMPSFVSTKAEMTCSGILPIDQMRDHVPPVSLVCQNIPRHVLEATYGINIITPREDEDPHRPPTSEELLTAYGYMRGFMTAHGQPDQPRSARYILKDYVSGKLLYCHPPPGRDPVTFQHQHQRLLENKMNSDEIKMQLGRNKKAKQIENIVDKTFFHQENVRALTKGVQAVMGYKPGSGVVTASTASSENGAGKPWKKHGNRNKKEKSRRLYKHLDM
Chain of UniProt Q9NSK0 (Q9NSK0 whole entry, looked up): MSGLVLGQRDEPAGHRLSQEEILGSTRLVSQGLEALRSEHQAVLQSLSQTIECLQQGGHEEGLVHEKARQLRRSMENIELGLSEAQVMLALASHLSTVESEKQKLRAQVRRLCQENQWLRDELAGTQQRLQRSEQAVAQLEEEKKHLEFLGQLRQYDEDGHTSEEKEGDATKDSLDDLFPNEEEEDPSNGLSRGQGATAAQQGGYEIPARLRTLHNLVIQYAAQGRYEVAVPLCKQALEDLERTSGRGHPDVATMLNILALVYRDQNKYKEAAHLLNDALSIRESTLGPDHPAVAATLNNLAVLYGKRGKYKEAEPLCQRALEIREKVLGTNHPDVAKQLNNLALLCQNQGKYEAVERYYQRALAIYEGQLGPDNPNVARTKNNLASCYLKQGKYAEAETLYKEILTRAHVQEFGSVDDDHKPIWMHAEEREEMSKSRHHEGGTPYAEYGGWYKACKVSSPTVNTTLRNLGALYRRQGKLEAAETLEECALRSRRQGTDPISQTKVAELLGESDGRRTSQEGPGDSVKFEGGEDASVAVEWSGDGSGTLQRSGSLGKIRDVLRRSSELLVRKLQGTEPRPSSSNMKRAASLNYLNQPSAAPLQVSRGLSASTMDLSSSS
Chain of UniProt O95396 (O95396 whole entry, looked up): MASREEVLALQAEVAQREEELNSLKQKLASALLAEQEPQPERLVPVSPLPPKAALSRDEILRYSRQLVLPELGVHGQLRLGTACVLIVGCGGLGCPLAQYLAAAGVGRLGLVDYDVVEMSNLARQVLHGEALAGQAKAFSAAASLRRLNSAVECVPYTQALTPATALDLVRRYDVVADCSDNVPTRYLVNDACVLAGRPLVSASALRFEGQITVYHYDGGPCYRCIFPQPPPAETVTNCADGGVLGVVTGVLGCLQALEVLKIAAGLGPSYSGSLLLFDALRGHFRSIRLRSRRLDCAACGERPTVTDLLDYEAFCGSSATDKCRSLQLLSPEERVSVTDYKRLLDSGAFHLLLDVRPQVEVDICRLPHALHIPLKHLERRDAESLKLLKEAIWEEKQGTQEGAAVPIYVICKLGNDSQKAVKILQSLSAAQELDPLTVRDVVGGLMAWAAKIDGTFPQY
Chain of UniProt O95777 (O95777 whole entry, looked up): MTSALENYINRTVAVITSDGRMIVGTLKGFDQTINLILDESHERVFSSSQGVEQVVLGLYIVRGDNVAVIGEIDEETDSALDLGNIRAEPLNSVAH
Chain of UniProt Q86V48 (Q86V48 whole entry, looked up): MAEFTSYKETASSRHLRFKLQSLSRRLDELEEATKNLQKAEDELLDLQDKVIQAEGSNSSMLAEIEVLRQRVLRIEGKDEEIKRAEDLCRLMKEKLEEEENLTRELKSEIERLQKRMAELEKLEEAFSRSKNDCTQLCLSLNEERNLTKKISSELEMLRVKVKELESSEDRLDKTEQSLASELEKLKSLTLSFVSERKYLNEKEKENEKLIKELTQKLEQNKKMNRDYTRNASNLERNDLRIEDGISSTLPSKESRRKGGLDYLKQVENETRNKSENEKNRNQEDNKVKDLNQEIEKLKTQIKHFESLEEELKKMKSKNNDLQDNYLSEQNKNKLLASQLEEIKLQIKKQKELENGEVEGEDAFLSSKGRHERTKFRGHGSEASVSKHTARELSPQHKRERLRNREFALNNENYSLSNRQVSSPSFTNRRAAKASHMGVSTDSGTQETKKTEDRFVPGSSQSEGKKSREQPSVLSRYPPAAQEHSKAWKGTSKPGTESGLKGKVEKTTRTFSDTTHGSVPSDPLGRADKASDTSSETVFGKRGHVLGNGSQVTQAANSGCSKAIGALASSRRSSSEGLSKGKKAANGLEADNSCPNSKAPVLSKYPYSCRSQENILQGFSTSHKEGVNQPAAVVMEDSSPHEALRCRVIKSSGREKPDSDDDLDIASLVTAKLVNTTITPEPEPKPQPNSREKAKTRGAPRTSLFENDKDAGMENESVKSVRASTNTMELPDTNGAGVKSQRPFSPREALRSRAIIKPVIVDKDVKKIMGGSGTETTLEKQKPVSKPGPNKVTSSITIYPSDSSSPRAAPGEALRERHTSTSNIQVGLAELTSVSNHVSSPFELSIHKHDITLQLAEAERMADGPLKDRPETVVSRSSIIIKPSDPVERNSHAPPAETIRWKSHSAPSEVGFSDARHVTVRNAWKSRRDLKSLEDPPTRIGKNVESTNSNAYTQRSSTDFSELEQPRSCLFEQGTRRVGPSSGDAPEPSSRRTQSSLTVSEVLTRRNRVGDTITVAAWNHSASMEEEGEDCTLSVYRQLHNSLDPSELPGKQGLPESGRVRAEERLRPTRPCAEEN
Chain of UniProt P10620 (P10620 whole entry, looked up): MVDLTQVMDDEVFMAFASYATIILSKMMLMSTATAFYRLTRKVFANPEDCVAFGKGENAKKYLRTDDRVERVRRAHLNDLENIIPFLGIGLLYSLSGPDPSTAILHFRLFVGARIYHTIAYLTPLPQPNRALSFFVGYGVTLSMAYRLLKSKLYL
Chain of UniProt Q68D91 (Q68D91 whole entry, looked up): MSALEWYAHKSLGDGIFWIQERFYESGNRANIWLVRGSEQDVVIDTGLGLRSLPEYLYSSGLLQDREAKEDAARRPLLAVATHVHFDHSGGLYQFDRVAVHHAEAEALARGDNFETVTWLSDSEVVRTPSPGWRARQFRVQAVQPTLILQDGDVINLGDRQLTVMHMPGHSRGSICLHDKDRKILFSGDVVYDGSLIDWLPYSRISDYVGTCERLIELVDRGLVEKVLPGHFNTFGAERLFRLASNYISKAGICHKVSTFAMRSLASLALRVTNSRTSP

Target	log2 fold change [1]	log2 fold change [2]	log2 fold change [3]	log2 fold change [4]	log2 fold change [5]
KLC4 isoform 3 (UniProt Q9NSK0)	0.011	0.004	-0.003	0.01	0.014
MBD2 (UniProt Q9UBB5)	0.042	0.008	-0.028	0.065	0.027
LARS (UniProt Q9P2J5)	-0.02	-0.007	0.015	0.04	0.077
LSG1 (UniProt Q9H089)	0.068	0.038	0.084	-0.028	-0.044
MAPK9 (UniProt P45984)	-0.021	0.013	0.045	-0.071	0.033
MAP2K4 isoform 2 (UniProt P45985)	-0.018	0.005	-0.065	-0.013	0.188
KSR1 (UniProt Q8IVT5)	-0.081	-0.024	0.035	0.035	0.242 (active)
KIF22 (UniProt Q14807)	0.047	0.077	0.014	-0.159	-0.198
MCCC1 (UniProt Q96RQ3)	-0.063	0.015	0.046	0.002	0.059
LUZP1 (UniProt Q86V48)	0.039	-0.113	0.032	0.007	-0.056
LRCH3 (UniProt Q96II8)	-0.038	-0.044	0.025	-0.014	-0.028
MAPKAPK3 (UniProt Q16644)	0.03	-0.031	-0.005	0.009	0.019
MPP1 (UniProt Q00013)	-0.01	0.006	0.024	0.016	0.044
LSM8 (UniProt O95777)	-0.057	-0.012	0.017	-0.004	-0.029
MBLAC2 (UniProt Q68D91)	-0.011	-0.005	0.001	0.013	-0.033
MAD2L2 (UniProt Q9UI95)	-0.032	-0.006	-0.018	-0.085	0.096
MOCS3 (UniProt O95396)	-0.056	-0.019	0.278	0.025	-0.176
MGST1 (UniProt P10620)	-0.08	0.005	0	-0.056	0.022
MORF4L1 isoform 2 (UniProt Q9UBU8)	0.012	-0.03	-0.029	-0.041	-0.035
